Reference: PubChem BioAssay AID651658 (Broad Institute, 2012)
Several values for one entry are separate records, joined by “and”; a condition that tells them apart may be missing. Equal values may be shown once. Out of some 340,000 compounds screened, about 5,100 (1.5%) were called active. The sample as a whole holds a higher share of actives than the screen did. Values without a mark were called inactive.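 How the source made its calls: active means mean Tm shift, scaled 0 neutral to 100 positive control, at about 1.3% or above, every replicate too (limit read from the data); inconclusive means no clear call, values can overlap the other calls; inactive means the rest.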

target: Fibroblast growth factor 22 (Homo sapiens) (UniProt Q9HCT0); experiment: FGF22 ligand-induced thermal stabilization – biophysical, thermal shift, single point, FGF22 synaptogenesis inhibitor project, primary screen (AID 651658); conditions: recombinant FGF22 thermal shift, SYPRO orange fluorescence; at 9.99 µM; stronger effect = higher value; percent of sucrose octasulfate shift, DMSO zero
Sequence (Q9HCT0 whole entry, looked up): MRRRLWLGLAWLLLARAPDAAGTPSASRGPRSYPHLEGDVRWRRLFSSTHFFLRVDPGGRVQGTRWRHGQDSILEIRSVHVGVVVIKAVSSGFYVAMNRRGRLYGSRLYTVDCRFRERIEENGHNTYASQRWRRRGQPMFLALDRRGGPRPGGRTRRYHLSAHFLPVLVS

Compound | activity (Tm shift, normalised)
CCC(=O)N1C[C@@H](C)[C@H](OC)CN(C)C(=O)c2ccc(NC(=O)COC)cc2OC[C@@H]1C | 0.031%
NS(=O)(=O)c1cccc(NC(=O)COC(=O)c2cc([N+](=O)[O-])ccc2N2CCCC2)c1 | 1.34% (active)
COc1cccc(S(=O)(=O)N2C[C@@H](O)COC[C@H]3O[C@@H](CC(=O)N4CCOCC4)CC[C@@H]32)c1 | -0.291%
Cc1ccc(S(=O)(=O)N(C)C[C@@H]2Oc3ccc(NS(=O)(=O)c4cccs4)cc3C(=O)N([C@@H](C)CO)C[C@H]2C)cc1 | -0.456%
COc1ccc(Cn2c(=O)oc3ccccc32)cc1 | -0.205%
O=C(C[C@H]1C[C@H]2c3cc(NC(=O)CC4CC4)ccc3O[C@H]2[C@H](CO)O1)NCc1ccccc1 | 0.206%
C[C@@H]1CN([C@@H](C)CO)C(=O)c2cc(NC(=O)Cc3ccccc3)ccc2O[C@H]1CN(C)CC1CC1 | 0.206%
CCCCCOc1ccc(/C=C/C(=O)NCCc2nc3ccccc3[nH]2)cc1OC | 0.206%
COCC(=O)N1[C@@H](CO)[C@H](c2ccccc2)C12CN(C(=O)NC1CCCCC1)C2 | 0.045%
CO[C@@H]1CN(C)C(=O)c2cc(NC(=O)Nc3cccc(F)c3)ccc2OC[C@H](C)N(C)C[C@@H]1C | -0.31%
CCC(=O)N1CC2(C1)[C@H](c1ccc(-c3ccc(C)cc3)cc1)[C@H](CO)N2S(C)(=O)=O | -0.095%
CNC[C@H]1Oc2ccc(NC(=O)C3CCCCC3)cc2C(=O)N([C@H](C)CO)C[C@@H]1C | -0.27%
CN1CCN(C(=O)C[C@H]2CC[C@H]3[C@@H](COc4ccc(NC(=O)C5CCC5)cc4C(=O)N3C)O2)CC1 | -0.349%
CC(=O)C12CC(C)=C(C)CC1CC1C3CCC4=CC(=O)CCC4(C)C3CCC12C (centres undefined) | -0.095%
COc1cccc(C(=O)CC(=O)C(=O)Nc2ccc([N+](=O)[O-])cc2C)c1 | -0.246%
CC(C)CC#Cc1cnc2c(c1)C(=O)N([C@@H](C)CO)C[C@H](C)[C@@H](CN(C)C(=O)c1cccc(F)c1)O2 | -0.381%
Cc1ccc(S(=O)(=O)N(C)C[C@@H]2Oc3cc(C4=CCCC4)ccc3S(=O)(=O)N([C@@H](C)CO)C[C@@H]2C)cc1 | 1.23% (active)
COc1cccc(S(=O)(=O)N(C)C[C@@H]2Oc3cc(C4=CCCCC4)ccc3S(=O)(=O)N([C@H](C)CO)C[C@H]2C)c1 | 0.057%
N#Cc1cnn2cc(CCN3CCOCC3)c(-c3ccc(F)cc3)nc12 | 43.1% (active)
S=c1[nH]nc(COc2ccccc2)n1-c1ccccc1 | 43.8% (active)
COc1ccc(NC(=O)Nc2cccc3c2O[C@H](CN(C)S(=O)(=O)c2cn(C)cn2)[C@H](C)CN([C@@H](C)CO)C3=O)cc1 | -0.085%
C/C=C/c1ccc([C@H]2[C@@H](CO)N3CCCCN(C(=O)c4ccc(F)cc4)C[C@@H]23)cc1 | -0.174%
CC(C)NC(=O)N(C)C[C@@H]1Oc2c(NC(=O)c3nc4ccccc4s3)cccc2C(=O)N([C@H](C)CO)C[C@H]1C | 29.2% (active)
CCOC(=O)C1(C)NC(c2ccco2)C2C(=O)N(c3ccccc3)C(=O)C21 (centres undefined) | 0.052%
CC1CN(C(=O)c2cccc(NS(=O)(=O)c3ccc(Br)cc3)c2)CC(C)O1 (centres undefined) | 0.103%
C[C@H](O)C#Cc1cnc2c(c1)C(=O)N([C@H](C)CO)C[C@@H](C)[C@H](CN(C)CC1CCCCC1)O2 | -0.028%
O=c1c2c3c(sc2n(CCN2CCCC2)c(=O)n1Cc1ccccc1)CCCCC3 | -0.07%

Compound | activity (Tm shift, normalised)
O=C(CN(CC1CCCO1)C(=O)CNS(=O)(=O)c1ccc(F)cc1)NCc1ccco1 (centres undefined) | 43.2% (active)
COc1ccc(NC(=O)N(C)C[C@H]2Oc3cc(-c4ccncc4)ccc3S(=O)(=O)N([C@@H](C)CO)C[C@H]2C)cc1 | -0.124%
Cc1c(/C=N\NC(=O)c2cc3ccccc3o2)c2ccccc2n1C | 0.961%
CCCCCOc1ccc(CSC2=NCCN2)cc1[N+](=O)[O-] | 43.9% (active)
C[C@@H]1CN([C@@H](C)CO)S(=O)(=O)c2ccc(-c3ccc(C#N)cc3)cc2O[C@H]1CN(C)Cc1ccccn1 | -0.176%
CCC(=O)N1[C@H](C(=O)OC)[C@@H](CO)[C@@H]2Cn3c(ccc(-c4cccc(F)c4)c3=O)[C@@H]21 | 0.191%
O=C1CC(c2ccccc2)C(=O)N2C(=O)CC(c3ccccc3)C(=O)N12 (centres undefined) | -0.169%
CO[C@H](CN(C)C(=O)c1ccc2c(c1)OCO2)[C@H](C)CN([C@@H](C)CO)S(=O)(=O)c1ccc(Cl)cc1 | 0.025%
O=C(Nc1cc(F)ccc1F)N1C[C@H]2[C@@H](c3ccccc31)[C@@H](CO)N2C(=O)c1ccccc1 | 0.029%
CCCNC(=O)N1CCC2(CC1)CN(C(=O)CN1CCOCC1)[C@H](CO)c1[nH]c3cc(OC)ccc3c12 | -0.015%
O=C(N[C@H]1CC[C@H](CC(=O)N2CCCCC2)O[C@@H]1CO)c1cccc(F)c1 | -0.194% and -0.138%
C[C@H](CO)N1C[C@H](C)[C@H](CN(C)C(=O)Nc2ccc(F)cc2)Oc2ncc(-c3cc4ccccc4o3)cc2C1=O | -0.101%
COc1ccc(NC(=O)N(C)C[C@@H]2Oc3ccc(NS(=O)(=O)c4ccc(Cl)cc4)cc3C(=O)N([C@H](C)CO)C[C@@H]2C)cc1 | 0.119%
CO[C@@H]1CN(C)C(=O)c2ccc(NS(C)(=O)=O)cc2OC[C@H](C)N(C(=O)C2CC2)C[C@H]1C | -0.096%
COCc1c(N)c(C)nc(Cl)c1C#N | 43% (active)
N#C[C@@H]1[C@H](c2ccc(C#CC3CCCCC3)cc2)[C@@H](CO)N1S(=O)(=O)c1ccccc1 | 0.098%
COCC(=O)Nc1ccc2c(c1)OC[C@H](C)N(C)C[C@@H](C)[C@@H](OC)CN(C)C2=O | 38% (active)
Cc1noc(C)c1NC(=O)N[C@H]1C=C[C@@H](CC(=O)Nc2ccccc2)O[C@H]1CO | -0.156%
Cc1ccc(S(=O)(=O)Oc2ccc(/C=N/NC(=O)c3ccncc3)cc2)cc1 | 0.38%
CCC(=O)N(C)C[C@H]1Oc2ncc(C#CC(C)C)cc2C(=O)N([C@@H](C)CO)C[C@H]1C | 0.017%
C/C=C/c1ccc(OCC(O)CN2CCCCCCC2)c(OC)c1 (centres undefined) | 0.015%
O=[N+]([O-])c1cc2ccccc2nc1-c1ccccc1 | 42.3%
Cc1ccc(S(=O)(=O)Nc2nc(C)cc(-n3nc(C)cc3C)n2)cc1 | 0.134%
Cc1ccc(S(=O)(=O)Nc2ccc(F)c(S(=O)(=O)N3CCOCC3)c2)cc1 | 43.3% (active)
Cc1ccc(S(=O)(=O)Nc2nc(C)cc(N/N=C/c3ccc(O)cc3)n2)cc1 | 43.2% (active)
CCCNC(=O)N1C[C@@H]2[C@H](c3ccccc31)[C@@H](CO)N2C(=O)NC(C)C | -0.334%
CC(OC(=O)CCCc1c[nH]c2ccccc12)C(=O)Nc1ccc(S(N)(=O)=O)cc1 (centres undefined) | -0.822%

Compound | activity (Tm shift, normalised)
CN(C)C(CNC(=O)Cc1ccc([N+](=O)[O-])cc1)c1ccccc1 (centres undefined) | 42.9% (active)
O=C(Nc1ccccc1C(=O)Nc1ccncc1)c1ccc([N+](=O)[O-])cc1 | -0.016%
COc1ccc(-c2ccc([C@@H]3[C@@H](CO)N4C(=O)CN(Cc5ccccc5)C[C@@H]34)cc2)cc1 | -0.039%
Cc1ccc(S(=O)(=O)NCCC(=O)NCc2ccc(Cl)cc2)cc1C | -0.011%
CC=Cc1ccc2n(c1=O)C[C@@H]1[C@@H](CO)[C@H](C(=O)N(C)C)[C@H]2N1CCc1ccccc1 (mixture of isomers) | -0.034%
O=C(c1cccnc1)N1CC(=O)N2[C@H](C1)[C@H](c1ccc(-c3ccccc3F)cc1)[C@@H]2CO | 0.042%
COc1ccc2c3c([nH]c2c1)[C@@H](CO)N(C(=O)C1CC1)CC31CCN(Cc2nccs2)CC1 | 0.119%
C[C@@H]1CN([C@@H](C)CO)S(=O)(=O)c2ccc(-c3ccncc3)cc2O[C@@H]1CN(C)C(=O)Nc1ccc(F)cc1 | 1.27% (active)
O=C(C[C@@H]1C=C[C@H](NC(=O)CN2CCOCC2)[C@@H](CO)O1)NC1CCC1 | 0.045%
C[C@@H]1CCCCO[C@@H](CN(C)Cc2ccc(C(=O)O)cc2)[C@H](C)CN([C@@H](C)CO)C(=O)c2cc(NC(=O)Nc3ccc(C(F)(F)F)cc3)ccc2O1 | -0.357%
C[C@H](CO)N1C[C@H](C)[C@H](CN(C)Cc2ccncc2)Oc2ncc(C#CCC3CCCCC3)cc2C1=O | -0.367%
CCC(=O)N1C[C@@H](C)[C@@H](OC)CN(C)C(=O)c2ccc(NC(=O)C3CCCCC3)cc2OC[C@H]1C | 0.107%
CCCC(=O)N1CC2(CCN(C(=O)C3CC3)CC2)c2c(n(C)c3cc(OC)ccc23)[C@H]1CO | 0.143%
C[C@@H]1CN([C@H](C)CO)S(=O)(=O)c2ccc(-c3ccncc3)cc2O[C@@H]1CN(C)C(=O)Nc1ccc(C(F)(F)F)cc1 | 1.48% (active)
Fc1ccc(/C=N/n2c(COc3ccccc3)n[nH]c2=S)cc1 | 0.702%
Cc1cc([N+](=O)[O-])ccc1NS(=O)(=O)c1ccccc1 | 1.12%
CC(=O)N1CCN(C(=O)C2(NC(=O)Nc3ccc(C)cc3)CCCCC2)CC1 | -0.042%
COc1cc(C(=O)OCc2cc(=O)n3ccsc3n2)ccc1OC(C)C | 0.144%
CC(NC(=O)Nc1ccc2c(c1)OCO2)c1ccncc1 (centres undefined) | 0.039%
Cn1c(=O)n(C)c2cc(NS(=O)(=O)c3ccc(F)cc3)ccc21 | 43.1% (active)
CC(=O)O[C@]1(C(C)=O)CC[C@H]2[C@@H]3C=C(C)C4=CC(=O)CC[C@]4(C)[C@H]3CC[C@@]21C | -0.13%
CC(=O)Nc1ccccc1-c1cn(CC(=O)N2CCOCC2)nn1 | -0.164%
O=[N+]([O-])c1ccc(F)cc1Oc1nc(-c2cccnc2)nc2ccccc12 | 43.2% (active)
CC(C)c1ccc(C2C(C#N)=C(N)Oc3c2oc(CO)cc3=O)cc1 (centres undefined) | -0.049%
CN1C[C@H](O)COC[C@H]2O[C@H](CC(=O)NC3CCC3)CC[C@@H]21 | 0.225%
